# Records with an inconclusive call do not appear. Calls of active or inactive are those of the source. The calls were made as follows: active = hit-call score of the fitted dose curve at least 0.9, where 1 is the maximum; inconclusive = response in the unintended direction; inactive = score below 0.9.
# Target: human Peroxisome Proliferator-activated Receptor delta (PPARd), PPARD (gene 5467) (UniProt Q03181)
# Assay: ATG_PPARd_TRANS: Attagene TRANS-FACTORIAL HepG2 Assay for human Peroxisome Proliferator-activated Receptor delta (PPARd) (AID 2283002)
# Protocol: ATG_TRANS is a cell-based, multiplexed-readout assay that uses HepG2, a human liver cell line, with measurements taken at 24 hours after chemical dosing in a 24-well plate.ATG_PPARd_TRANS is one of 30 assay component(s) measured or calculated from the ATG_TRANS assay. It is designed to make measurements of mRNA induction, a form of inducible reporter, as detected with fluorescence intensity signals by Reverse transcription polymerase chain reaction (RT-PCR) and Capillary electrophoresis technology.Data from the assay component ATG_PPARd_TRANS was analyzed into 1 assay endpoint. This assay endpoint, ATG_PPARd_TRANS, was analyzed in the positive analysis fitting direction relative to DMSO as the negative control and baseline of activity. Using a type of inducible reporter, measures of mRNA for gain-of-signal activity can be used to understand the reporter gene at the transcription factor-level as they relate to the gene PPARD. Furthermore, this assay endpoint can be referred to as a primary readout, because this assay has produced multiple assay endpoints where this one serves a reporter gene function. To generalize the intended target to other relatable targets, this assay endpoint is annotated to the nuclear receptor intended target family, where the subfamily is non-steroidal.
# Human liver HepG2 cells are transiently transfected with multiple reporter transcription units (MRTUs) in 6-well plates using FuGene 6 reagent (Roche; 3 ml FuGene/1 mg DNA). The MRTU constructs are regulated by a cis-regulating element (promoter). […] A major difference between the CIS and TRANS system is that in CIS activities of endogenous TFs are measured, whereas the TRANS assay evaluates changes in activities of exogenous, chimeric NR-Gal4 proteins. […] At the end of 24 hour incubation, total RNA was isolated using TriZol reagent (Invitrogen). The isolated RNA is then reverse-transcribed using oligo(dT) primer and Mo-MLV reverse transcriptase (Invitrogen) with DNAse I (Ambion) treatment for 30 min. The one-tenth of the produced cDNA was amplified by PCR using Taq DNA polymerase (Invitrogen) and two reporter sequence-specific primers. The PCR products were fluorescently labeled by primer extension with 6-arboxyfluorescein (6-FAM) 5'-labeled reporter sequence-specific primer (2 min at 95 C, 20 s at 68 C and 10 min at 72 C) and these products were digested with 5U of HpaI (New England Biolabs) for 2h at 37 C. The fragments were purified using Qiaquick PCR columns (Qiagen), analyzed on an ABI 3130xL genetic analyzer (Applied Biosystems) with peak positions identified by using a set of X-rhodamine (ROX)-labeled MapMarker1000 molecular weight standards (BioVentures). The raw capillary electrophoresis data was processed using Attagraph software (Attagene).
# Chain of human Peroxisome Proliferator-activated Receptor delta (PPARd), PPARD (gene 5467) (Q03181 whole entry, looked up): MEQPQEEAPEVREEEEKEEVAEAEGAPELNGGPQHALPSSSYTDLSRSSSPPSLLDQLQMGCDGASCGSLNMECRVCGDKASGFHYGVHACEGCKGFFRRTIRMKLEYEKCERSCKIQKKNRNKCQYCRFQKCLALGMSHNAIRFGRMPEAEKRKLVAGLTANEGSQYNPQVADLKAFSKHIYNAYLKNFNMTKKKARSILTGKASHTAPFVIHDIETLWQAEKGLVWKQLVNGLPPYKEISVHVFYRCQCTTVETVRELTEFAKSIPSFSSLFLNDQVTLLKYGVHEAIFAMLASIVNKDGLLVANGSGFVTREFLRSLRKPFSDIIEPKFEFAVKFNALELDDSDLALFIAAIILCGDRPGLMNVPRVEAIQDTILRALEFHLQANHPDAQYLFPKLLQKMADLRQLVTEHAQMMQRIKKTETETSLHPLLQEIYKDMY
Compound,outcome,AC50
CCCCCC/C=C/C=O,inactive,
CCO[Si](C)(OCC)OCC,inactive,
CCCCCCCCCCC=CC#N,inactive,
S=C(NC1CCCCC1)NC1CCCCC1,inactive,
N[C@H]1C(O)O[C@H](CO)[C@H](O)[C@@H]1O (stereo not given in full),inactive,
CCC(=O)Oc1ccc(/C(CC)=C(\CC)c2ccc(OC(=O)CC)cc2)cc1,inactive,
C[C@]12CCC(=O)C=C1CC[C@@H]1[C@@H]2C(=O)C[C@@]2(C)[C@H]1CC[C@]2(O)C(=O)CO,inactive,
CCCCCCCC/C=C\CCCCCCCC(=O)O,,100 µM (active)
CCOC(=O)N1CCC(=C2c3ccc(Cl)cc3CCc3cccnc32)CC1,inactive,
FC(F)=C(F)OC(F)(F)C(F)(F)C(F)(F)F,inactive,
NC(=O)OCC(COC(N)=O)c1ccccc1,inactive,
CCN(CCC#N)c1ccc(N=Nc2c(Cl)cc([N+](=O)[O-])cc2Cl)cc1,inactive,
C=CC=CC=CCCCCC,inactive,
CCCCCCCC(C)=O,inactive,
ON(Cc1ccccc1)Cc1ccccc1,inactive,
COc1ccc(NC(C)=O)cc1N,inactive,
C#CC1(O)CC[C@H]2[C@@H]3CCC4=CCCC[C@@H]4[C@H]3CC[C@@]21C (stereo not given in full),inactive,
CCCNC(=O)NS(=O)(=O)c1ccc(Cl)cc1,inactive,
CC(C)=CCC[C@H](C)CCO,inactive,
CC(CC=O)c1ccccc1 (stereo not given),inactive,

Compound,outcome,AC50
c1ccc(CNCc2ccccc2)cc1,inactive,
OC1CCCC1,inactive,
CC(C)c1ccc2c(C(C)C)cc(C(C)C)c(S(=O)(=O)O)c2c1,inactive,
CCOC(F)(F)C(F)(F)C(F)(F)C(F)(F)F,inactive,
CCOC(=O)CC,inactive,
CC1(C)O[C@@H]2C[C@H]3[C@@H]4C[C@H](F)C5=CC(=O)CC[C@]5(C)[C@H]4[C@@H](O)C[C@]3(C)[C@]2(C(=O)CO)O1,inactive,
O=C(c1ccccc1)c1ccc(O)c(O)c1O,inactive,
N#CCc1ccc(Cl)cc1Cl,inactive,
C=CCCCCCCCCC(=O)OCCCC,inactive,
COCCCOCCCOC,inactive,
CC(=O)OCC(C)OC(C)=O (stereo not given),inactive,
CC(=O)[C@H]1[C@H](C#N)C[C@H]2[C@@H]3CC=C4C[C@@H](O)CC[C@]4(C)[C@H]3CC[C@@]21C,inactive,
CCCCCCCC/C=C\CCCCCCCC(=O)OCCO,inactive,
C=C1[C@H]2CC[C@@H]3[C@H]2C(C)(C)CCC[C@]13C,inactive,
CCCCCC/C=C\CCCCCCCC(=O)O,inactive,
Cc1ccc(OC(=O)CC(C)C)cc1,inactive,
CC(=O)C=CC1C(C)=CCC(C)C1(C)C (stereo not given),inactive,
C/C=C\C/C=C/CCCCCCCCOC(C)=O,inactive,
COCCOCCOCCOCCOC,inactive,
CCO[Si](CCCN=C=O)(OCC)OCC,inactive,

# Reference: PubChem BioAssay (EPA / NIEHS)
